Reference: PubChem BioAssay (EPA / NIEHS)
Activity calls are given as the source filed them. How the source made its calls: active means hit-call score of the fitted dose curve at least 0.9, where 1 is the maximum; inactive means score below 0.9.

Read-out: Tissue Factor, F3 (gene 2152)
Experiment: BSK_LPS_TissueFactor: BioMAP Diversity Plus: LPS Assay for Tissue Factor Biomarker Activity (AID 2283084)
Details: primary human HUVEC with PBMC; actives raise or lower the signal
Method: BSK_LPS is a cell-based, multiplexed-readout assay that uses umbilical vein endothelium and peripheral blood mononuclear cells, a human vascular primary cell co-culture, with measurements taken at 24 hours after chemical dosing in a 96-well plate.BSK_LPS_TissueFactor is an assay component measured in the BSK_LPS assay. It measures CD142 Tissue Factor antibody related to regulation of gene expression using ELISA technology.Data from the assay component BSK_LPS_TissueFactor was analyzed into 1 assay endpoint. This assay endpoint, BSK_LPS_TissueFactor, was analyzed with bidirectional fitting relative to DMSO as the negative control and baseline of activity. Using a type of binding reporter, gain or loss-of-signal activity can be used to understand changes in the signaling as they relate to the gene F3. Furthermore, this assay endpoint can be referred to as a primary readout, because this assay has produced multiple assay endpoints where this one serves a signaling function. To generalize the intended target to other relatable targets, this assay endpoint is annotated to the cytokine intended target family, where the subfamily is coagulation factor.
The levels of cell surface (or secreted, indicated by the prefix "s") biomarker endpoints were measured by ELISA. Overt cytotoxicity to cells in confluent adherent cultures (all systems other than the BT system) was assessed by measuring total protein levels using sulforhodamine B (SRB) staining in parallel cultures at the time of biomarker measurements, indicated as SRB endpoints. For proliferation assays for adherent cell types, individual cell types are cultured at sub-confluence and relative cell numbers quantified by SRB staining at time points optimized for each system (48 h: 3C and CASM3C systems; 72 h: BT and HDF3CGF systems; 96 h: SAg system). SRB was performed by staining cells with 0.1% SRB after fixation with 10% TCA and reading wells at 560 nm.Viability and proliferation of PBMC (T cells) was quantified by Alamar Blue reduction for the SAg and BT systems. For PBMC viability (referred to as PBMC Cytotoxicity within the assay endpoint names), cells were plated (75,000/well in a 96-well plate) and then chemical samples added for 1 h before addition of activators, SEB and TSST-1 (20 ng/mL final concentration each). Cells were incubated for 90 h. Then, Alamar Blue (20 uL/well) (Invitrogen, Cat DAL1100) was added for 6 h, and the plates were read with a fluorescence microplate reader at 546/580 nm (excitation/emission). For PBMC proliferation, cells were plated and activated as above but incubated for only 16 h prior to addition of Alamar Blue. Plates were read after 6 h.

SMILES | outcome | AC50
N#Cc1cccnc1 | inactive | 
O=c1oc2ccccc2c(O)c1C(CC(O)c1ccc(-c2ccc(Br)cc2)cc1)c1ccccc1 (stereo not given) |  | 19.1 µM (active)
CC(C=O)Cc1ccc2c(c1)OCO2 (stereo not given) | inactive | 
c1ccc2sc(SNC3CCCCC3)nc2c1 |  | 0.676 µM (active)
[Cl][Sn]([c]1ccccc1)([c]1ccccc1)[c]1ccccc1 |  | 0.308 µM (active)
CCOC(=O)CC(=O)CCl |  | 33.1 µM (active)
Oc1c(Br)cc(Br)cc1Br | inactive | 
C#CCOC(=O)/C=C(C)/C=C/CC(C)CCCC(C)C (stereo not given) | inactive | 
O=S(=O)(c1ccc(Cl)cc1)c1cc(Cl)c(Cl)cc1Cl | inactive | 
Cc1cc(Cl)ccc1N | inactive | 
Cc1ccc2nc3sc(=O)sc3nc2c1 | inactive | 
C[C@]12CC[C@@H](O)C[C@@H]1CC[C@@H]1[C@@H]2CC[C@]2(C)C(=O)CC[C@@H]12 | inactive | 
COCC(=O)N(c1c(C)cccc1C)[C@H](C)C(=O)OC | inactive | 
O=C(O)COc1cc(Cl)c(Cl)cc1Cl | inactive | 
Cc1cc(C(C)(C)c2ccc(O)c(C)c2)ccc1O | inactive | 
CC1(C)[C@H](C(=O)O[C@H](C#N)c2cccc(Oc3ccccc3)c2)[C@@H]1/C=C(\Cl)C(F)(F)F | inactive | 
OCCCCO | inactive | 
O=C(O)C1(c2ccc3c(c2)OC[C@H](Cc2ccc(-c4ccccc4)cc2)[C@H]3O)CCCC1 | inactive | 
O=[N+]([O-])c1ccc(Nc2ccccc2)cc1 | inactive | 
Cc1ccccc1OP(=O)(Oc1ccccc1C)Oc1ccccc1C |  | 27.5 µM (active)

SMILES | outcome | AC50
Nc1ccc(N)cc1 |  | 5.53 µM (active)
O=C(CCl)NCO | inactive | 
Oc1ccc(Cc2ccc(O)cc2)cc1 | inactive | 
CCCCN(CCCC)C(=S)[S-].CCCCN(CCCC)C(=S)[S-].[Ni+2] | inactive | 
CC(C)N(C(=O)CCl)c1ccccc1 | inactive | 
N#CCCC(Br)(C#N)CBr (stereo not given) |  | 21.4 µM (active)
COc1ccccc1N | inactive | 
Clc1cccc(Cl)c1Cl | inactive | 
CCCCOC(=O)COC(=O)c1ccccc1C(=O)OCCCC | inactive | 
CCOP(=O)(OCC)SCCSCC | inactive | 
O=C(Cc1ccccc1)OCCc1ccccc1 | inactive | 
OC(Cc1ccccc1Cl)(Cn1[nH]cnc1=S)C1(Cl)CC1 (stereo not given) | inactive | 
CC(C)(C)c1cc([N+](=O)[O-])cc(C(C)(C)C)c1O | inactive | 
NC(=O)CCl | inactive | 
Cc1cccc(OP(=O)(Oc2cccc(C)c2)Oc2cccc(C)c2)c1 | inactive | 
O=S(=O)(C(Cl)(Cl)Cl)C(Cl)(Cl)Cl |  | 3.21 µM (active)
CCN(CC)C(=O)C(Cl)=C(C)OP(=O)(OC)OC | inactive | 
Cc1ccc(OP(=O)(Oc2ccc(C)cc2C)Oc2ccc(C)cc2C)c(C)c1 | inactive | 
CCOP(=S)(OCC)OP(=S)(OCC)OCC | inactive | 
CCOP(=S)(OCC)SCS(=O)(=O)C(C)(C)C | inactive | 
